# Where “and” joins values, the source holds several entries; their conditions need not be identical. Equal values may be shown once. Calls of active or inactive are those of the source.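 How the source made its calls, unless noted: active means compounds whose cell count with miR-34 switched on is under 0.7 times the count with it off; inactive means the rest.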
# Columns and labels:
# [1] = suppressors of polyQ aggregation in yeast, 75Q-TubU reporter (AID 1593); conditions: Yeast 75Q polyglutamine aggregation reporter
# [2] = inhibitors of mitochondrial cytochrome c release, biochemical, purified mitochondria (AID 1603); conditions: stronger effect = lower value;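 further: mouse liver mitochondria challenged with calcium chloride; signal normalized to the plate average as 100%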
# [3] = inhibitors of polyQ protein aggregation (AID 1604); conditions: polyglutamine-induced protein aggregation inhibition assay; stronger effect = higher value; tested at 2.5 µM
# [4] = liver-stage malaria parasite growth inhibition, primary screen, cell-based, HepG2, luciferase luminescence, HepG2 viability (AID 624349; in the data active means parasite load remaining mostly below about 12%, no sharp cut-off; inactive means mostly above about 10%;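 further: 100% = mean of DMSO negative control wells on the same plate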); conditions: P. berghei liver stage in HepG2, luciferase luminescence, concentration not given here; parasite load remaining: stronger effect = lower value; viability: measured here: HepG2 viability without parasites
# [5] = stimulators of nuclear beta-catenin in C2C12, primary screen, imaging, WNT3A-conditioned medium, mouse C2C12, NPC library (AID 1117326; in the data active means nuclear beta-catenin stimulation mostly above about 4.2%, no sharp cut-off; inactive means mostly below about 10%); conditions: stronger effect = higher value
# [6] = stimulators of insulin release from INS-1E, primary screen, cell-based, 5 mM glucose, NPC library (AID 1117329;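 active means compound raises insulin release from rat beta cells at 5 mM glucose, no numeric limit stated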); conditions: rat INS-1E insulin secretion, at 10 µM, stronger effect = higher value
# [7] = growth inhibition of GSK3B-pretreated HCT116 cells – cell-based, CellTiter-Glo, 0.2 to 20 µM (AID 1117336;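 active means compounds lowering colon cancer cell viability after pretreatment blocking the GSK3B kinase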); conditions: HCT116 viability after GSK3B inhibitor, at 20 µM, stronger effect = higher value
# [8] = inhibition of endothelial tube formation, primary screen, imaging, VEGF stimulated, CD31 staining, tube area, NPC library (AID 1117340;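 active means compound that reduces growth-factor-driven endothelial tube area in a mixed cell culture, no cutoff stated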); conditions: VEGF-stimulated ADSC/ECFC co-culture, at 10 µM, stronger effect = higher value
# [9] = glucagon-like peptide 1 release enhancers, primary assay, NCI-H716 cell line, NPC library (AID 1117341;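 active means compound raises GLP1 secretion from the human gut endocrine cells, with no numeric limit stated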); conditions: NCI-H716 cells, at 10 µM, stronger effect = higher value
# [10] = HCT116 colon cancer cell growth inhibition, primary screen, CellTiter-Glo luminescence, NPC library (AID 1117342;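 active means compounds that lower survival of HCT116 colon cancer cells in the luminescence readout, no numeric limit stated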); conditions: at 20 µM (top of the series)
# [11] = CellTiter-Glo luminescent readout of SW480 viability loss, NPC library primary (AID 1117343;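 active means compounds that lower viability of the colon cancer cells in the luminescence readout, with no numeric limit stated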); conditions: CellTiter-Glo luminescence; at 20 µM (top of the series)
# [12] = decreased DLD-1 cellular survival, CellTiter-Glo luminescent readout, NPC compound collection, primary HTS (AID 1117346;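 active means compounds that lower survival of DLD-1 colon cancer cells in the luminescence readout, no cutoff given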); conditions: DLD-1 viability, CellTiter-Glo luminescence; at 20 µM (top of the series)
# [13] = target: 6-phosphogluconate dehydrogenase, decarboxylating (Homo sapiens) (UniProt P52209); assay: 6PGD enzyme inhibitors, primary screen, biochemical, human, recombinant enzyme, NADPH absorbance (AID 1159550;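 active means at least 20% inhibition of 6-phosphogluconate dehydrogenase activity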); conditions: recombinant 6PGD, NADPH absorbance 341 nm; at 10 µM; stronger effect = higher value
# Sequence of 6-phosphogluconate dehydrogenase, decarboxylating (Homo sapiens) (P52209 whole entry, looked up): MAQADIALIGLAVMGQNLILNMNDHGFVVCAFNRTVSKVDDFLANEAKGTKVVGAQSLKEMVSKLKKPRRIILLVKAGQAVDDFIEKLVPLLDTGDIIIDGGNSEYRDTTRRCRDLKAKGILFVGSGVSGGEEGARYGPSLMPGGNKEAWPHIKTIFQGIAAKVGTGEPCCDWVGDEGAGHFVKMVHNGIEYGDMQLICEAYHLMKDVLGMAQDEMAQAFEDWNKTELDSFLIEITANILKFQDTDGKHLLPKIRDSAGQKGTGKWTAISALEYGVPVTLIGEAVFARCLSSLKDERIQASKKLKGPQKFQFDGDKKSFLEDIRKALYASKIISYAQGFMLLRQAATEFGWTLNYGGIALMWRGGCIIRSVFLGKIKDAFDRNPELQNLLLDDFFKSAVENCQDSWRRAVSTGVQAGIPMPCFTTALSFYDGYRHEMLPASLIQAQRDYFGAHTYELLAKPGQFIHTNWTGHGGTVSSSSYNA
# [14] = differential killing of epithelial or mesenchymal cells, primary screen, imaging, PC-3E GFP, TEM4-18 mCherry, co-culture (AID 1345086;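 active means compounds killing one labelled cell type while sparing the other, by normalised counts and ratio limits, not self-fluorescent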;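 on all read-outs here: cells exposed to compound for 72 h before imaging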;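 on red/green cell ratio (normalised): normalised mesenchymal count divided by normalised epithelial count so high means epithelial killing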); conditions: imaging cell counts, at 1 µM; for red/green cell ratio (normalised): actives lie on both sides
# [15] = test system: Aerobactin synthetase IucA (Klebsiella pneumoniae hvKP1); assay: Biochemical IucA enzyme inhibition primary screen of the Spectrum library (AID 1346200; call rule not given here;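 further: 100% = wells without compound and 0% = wells lacking enzyme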); conditions: malachite green pyrophosphate, A620, at 8 µM, stronger effect = lower value
# [16] = sensitizers of A549 cells to miR-34 induction, primary screen, imaging, A549 dox-inducible miR-34, nuclei and caspase counts (AID 1347080); conditions: A549 miR-34 inducible, Hoechst nuclei count, 48 h
# [17] = target: NAD(+) hydrolase SARM1 (Homo sapiens) (UniProt Q6SZW1); assay: SARM1 TIR NADase inhibitors, cell lysate, NAD-Glo luminescence (AID 1508614;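 active means compound whose remaining NAD level is above about 45 nM, limit read from the data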); conditions: SAM-TIR HEK293T lysate NADase, at 1 µM, stronger effect = higher value
# Sequence of NAD(+) hydrolase SARM1 (Homo sapiens) (Q6SZW1 whole entry, looked up, the tested form may be a part): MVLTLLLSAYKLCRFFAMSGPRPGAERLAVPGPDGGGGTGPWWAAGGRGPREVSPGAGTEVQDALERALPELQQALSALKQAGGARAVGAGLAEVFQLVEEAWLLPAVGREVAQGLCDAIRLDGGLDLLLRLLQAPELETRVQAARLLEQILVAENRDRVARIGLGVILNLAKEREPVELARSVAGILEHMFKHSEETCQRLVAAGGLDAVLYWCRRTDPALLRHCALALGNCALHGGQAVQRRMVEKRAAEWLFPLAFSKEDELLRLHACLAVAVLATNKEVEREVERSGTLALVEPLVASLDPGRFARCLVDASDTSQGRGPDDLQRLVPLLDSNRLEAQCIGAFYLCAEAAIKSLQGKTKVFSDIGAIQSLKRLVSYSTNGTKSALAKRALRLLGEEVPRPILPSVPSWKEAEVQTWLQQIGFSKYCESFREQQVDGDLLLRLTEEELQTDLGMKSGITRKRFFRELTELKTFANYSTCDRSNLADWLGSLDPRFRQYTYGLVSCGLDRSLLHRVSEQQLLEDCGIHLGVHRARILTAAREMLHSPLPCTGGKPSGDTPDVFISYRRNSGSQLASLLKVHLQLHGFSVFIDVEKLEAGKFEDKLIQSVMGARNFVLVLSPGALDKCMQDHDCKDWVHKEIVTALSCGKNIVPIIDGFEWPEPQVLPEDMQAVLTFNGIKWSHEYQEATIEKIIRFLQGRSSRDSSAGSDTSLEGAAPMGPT
# [18] = target: Mitogen-activated protein kinase 7 (Homo sapiens) (UniProt Q13164); assay: ERK5 transactivation activators in reporter cells, primary screen, cell-based, HTS (AID 1508626;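 active means luciferase signal above three times the same-plate solvent-only control wells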;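 further: luciferase driven by Gal4-ERK5 fusion binding five Gal4 sites before minimal TATA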); conditions: HeLa Gal4-ERK5 transactivation, 18 h, at 5 µM, stronger effect = higher value
# Sequence of Mitogen-activated protein kinase 7 (Homo sapiens) (Q13164 whole entry, looked up, the tested form may be a part): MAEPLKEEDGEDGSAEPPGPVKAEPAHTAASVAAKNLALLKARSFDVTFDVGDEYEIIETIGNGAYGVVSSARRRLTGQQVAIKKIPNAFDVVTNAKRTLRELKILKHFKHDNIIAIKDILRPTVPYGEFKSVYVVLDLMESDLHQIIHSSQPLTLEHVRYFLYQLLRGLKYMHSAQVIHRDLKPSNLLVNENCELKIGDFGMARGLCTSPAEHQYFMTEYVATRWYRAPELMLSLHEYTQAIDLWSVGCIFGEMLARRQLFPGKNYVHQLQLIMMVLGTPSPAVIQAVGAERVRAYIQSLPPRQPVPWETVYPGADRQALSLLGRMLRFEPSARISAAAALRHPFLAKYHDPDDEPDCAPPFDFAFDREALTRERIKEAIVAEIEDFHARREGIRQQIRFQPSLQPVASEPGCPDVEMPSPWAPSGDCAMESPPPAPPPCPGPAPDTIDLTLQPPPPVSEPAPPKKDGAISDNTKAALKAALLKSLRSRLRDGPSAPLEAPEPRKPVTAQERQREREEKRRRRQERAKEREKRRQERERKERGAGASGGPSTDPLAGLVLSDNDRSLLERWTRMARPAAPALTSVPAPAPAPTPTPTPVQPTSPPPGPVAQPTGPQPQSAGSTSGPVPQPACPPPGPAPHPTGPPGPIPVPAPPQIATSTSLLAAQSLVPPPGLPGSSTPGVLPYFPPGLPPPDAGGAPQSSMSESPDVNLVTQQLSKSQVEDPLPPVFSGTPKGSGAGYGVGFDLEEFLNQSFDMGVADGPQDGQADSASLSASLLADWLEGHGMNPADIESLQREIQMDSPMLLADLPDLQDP
# [19] = survival rescue of mitochondrial mutant cells in low glucose, primary screen, MELAS cybrids, Rieske KO mouse fibroblasts, CellTiter-Glo (AID 1508586;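 active means mean z-score across replicates of 1.96 or higher in either the MELAS or the Rieske mutant cell line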;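 further: z relative to plate mean and SD of compound and empty wells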)
# [20] = viability rescue of complex I mutant cybrids, primary screen, cell-based, galactose medium, ATP luminescence (AID 1645843;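 active means z-score of at least 1.8 in each of two replicates, scored against plate mean and spread of sample wells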;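 further: positive z means more ATP and so rescue of galactose-driven cybrid death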); conditions: complex I mutant cybrid cells, 72 h, stronger effect = higher value
# [21] = measured here: epithelial PC-3E GFP cell survival
# [22] = measured here: mesenchymal TEM4-18 mCherry cell survival
# [23] = measured here: relative caspase fold change +Dox/-Dox
# [24] = measured here: total cells with miR-34 induction, stronger effect = lower value
# [25] = measured here: total cells without miR-34 induction
structure (smiles),measurement,setting,value
NCCc1cc(O)c(O)cc1O,score,[1],1.88
same,cytochrome c release ratio,[2],0.92
same,inhibition of aggregation,[3],55.6%
same,parasite load remaining,[4],70% (inactive) and 42.8% (inactive)
same,viability,[4],70% and 87.6%
same,nuclear beta-catenin stimulation,[5]; at 10 µM,2.4% (inactive)
same,nuclear beta-catenin stimulation,"[5]; stimulation, at 2 µM",2.4%
same,insulin secretion stimulation,[6],1.2% (inactive)
same,viability decrease,[7],-22.3% (inactive)
same,tube area decrease,[8],18.6% (inactive)
same,GLP1 secretion stimulation,[9],-8.1% (inactive)
same,inhibition of viability,[10],15.3% (inactive)
same,viability decrease (inhibition),[11],142% (active)
same,viability decrease (inhibition),[12],78.2% (active)
same,inhibition,[13],13% (inactive)
same,red/green cell ratio (normalised),[14],1.14 (inactive)
same,normalised cell number,[14]; [21],1.02
same,normalised cell number,[14]; [22],1.17
same,activity remaining,[15],78.8% (inactive)
same,fold change,[16]; stronger effect = lower value,0.838 (inactive)
same,fold change,[16]; [23],0.786
same,cell count,[16]; [24],10500
same,cell count,[16]; [25],12600
same,remaining NAD,[17],10 nM (inactive)
same,luciferase signal,[18],156 AU (inactive)
COc1ccc(Cc2nccc3cc(OC)c(OC)cc23)cc1OC,score,[1],1.48
same,cytochrome c release ratio,[2],1.07
same,inhibition of aggregation,[3],46.4%
same,nuclear beta-catenin stimulation,[5]; at 10 µM,1.4% (inactive)
same,nuclear beta-catenin stimulation,"[5]; stimulation, at 2 µM",-0.3%
same,insulin secretion stimulation,[6],-2.5% (inactive)
same,viability decrease,[7],54.7% (active)
same,tube area decrease,[8],59.3% (active)
same,GLP1 secretion stimulation,[9],2.3% (inactive)
same,inhibition of viability,[10],39.8% (inactive)
same,viability decrease (inhibition),[11],112% (active)
same,viability decrease (inhibition),[12],14.5% (inactive)
same,inhibition,[13],-8.16% (inactive)
same,red/green cell ratio (normalised),[14],0.84 (inactive)
same,normalised cell number,[14]; [21],1
same,normalised cell number,[14]; [22],0.83
same,activity remaining,[15],114% (inactive)
same,fold change,[16]; stronger effect = lower value,1.24 (inactive) and 0.81 (inactive) and 0.838 (inactive)
same,fold change,[16]; [23],0.505 and 1.57 and 3.09
same,cell count,[16]; [24],7270 and 6810 and 7780
same,cell count,[16]; [25],5860 and 8410 and 9280
same,z-score,"[19]; MELAS cybrid survival, CellTiter-Glo 48 h, stronger effect = higher value",0.889 (inactive)
same,z-score,"[19]; Rieske KO mouse fibroblast survival, CellTiter-Glo 72 h",0.124
same,remaining NAD,[17],10 nM (inactive)
same,luciferase signal,[18],24 AU (inactive)
same,z-score,[20],-1.28 (inactive)
Cc1ccc(N=CN(C)C=Nc2ccc(C)cc2C)c(C)c1,parasite load remaining,[4],103% (inactive) and 56.6% (inactive)
same,viability,[4],84.4% and 95.1%
same,nuclear beta-catenin stimulation,[5]; at 10 µM,0.6% (inactive)
same,nuclear beta-catenin stimulation,"[5]; stimulation, at 2 µM",2.7%
same,insulin secretion stimulation,[6],1.3% (inactive)
same,viability decrease,[7],15.1% (inactive)
same,tube area decrease,[8],-4.8% (inactive)
same,GLP1 secretion stimulation,[9],-3.1% (inactive)
same,inhibition of viability,[10],2.47% (inactive)
same,viability decrease (inhibition),[11],-61.8% (inactive)
same,viability decrease (inhibition),[12],-5.9% (inactive)
same,inhibition,[13],17.7% (inactive)
same,red/green cell ratio (normalised),[14],1.11 (inactive)
same,normalised cell number,[14]; [21],1.13
same,normalised cell number,[14]; [22],1.26
same,activity remaining,[15],119% (inactive)
same,fold change,[16]; stronger effect = lower value,0.87 (inactive)
same,fold change,[16]; [23],1.15
same,cell count,[16]; [24],11000
same,cell count,[16]; [25],12600
same,remaining NAD,[17],10 nM (inactive)
same,luciferase signal,[18],32 AU (inactive)

# Reference: PubChem BioAssay
